Among all 1,300 compounds or so, about 1,000 (77%) were called active. Roughly 7% stayed inconclusive and do not appear here. So high a share suggests a set chosen from earlier hits. This is one part of the list. A number with no mark means an inactive call. Calls follow the shape of the dose curve; as a rule, active = well fitted inhibition curve with a large enough effect; inconclusive = small, poorly fitted or top-dose-only effect; inactive = no such curve, though single readings can be large or run the other way.
assay: qHTS of small molecules that selectively kill Giardia lamblia: Hit Validation.;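 also: viability measured as ATP content by luminescence so killing lowers signal; trophozoites exposed to compounds for 48 h anaerobically at 37 °C; nearly all actives have a fitted effect of over 65% in size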; settings: Giardia lamblia trophozoite viability, dose-response; series mostly up to 38.3 µM; activity change, negative = killing: at the top concentration
How it was run: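 Viability, read as ATP luminescence: trophozoites at 100 cells/well, compound added, 48 hrs anaerobic at 37 deg C, then 15-30 min room-temperature development before reading.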
% is scaled to controls: 0 for no effect and ±100 for the full control effect; potency is read from the fitted curve at half-maximal effect.

Structure (SMILES)	activity change, negative = killing [%]	Potency
COc1ccc(CNC(=O)CSc2ccsc2[N+](=O)[O-])cc1		1630 nM (active)
CN(C)c1ccc(/C=C/c2ccc3ccccc3n2)cc1		460 nM (active)
CC(=O)Nc1ccc(/C=C/c2noc(-c3ccccc3O)n2)cc1	-11.3	
Cc1cc(Nc2ccccc2)c2c([N+](=O)[O-])cc(C)c(C)c2n1		259 nM (active)
Cc1ccc(/C=C/C(=O)NCC2COc3ccccc3O2)o1 (configuration not stated)	-42.4	
CCN(C(=O)C1CCN(S(=O)(=O)c2ccc3c(c2)oc(=O)n3C)CC1)c1cccc(C)c1	-7.64	
COc1cc2c(cc1OC)-c1c(OC)c(OC)cc3ccnc(c13)C2=O		579 nM (active)
Cc1ccccc1C(=O)Nc1ccc2c(c1)OCCO2		3650 nM (active)
CN(C)c1ccc(/C=C/c2ccc3ccccc3[n+]2[O-])cc1		1030 nM (active)
O=c1c(-c2cccc([N+](=O)[O-])c2)[n+]([O-])c2ccccc2n1O		5160 nM (active)
O=[N+]([O-])c1cncc([N+](=O)[O-])c1Nc1cccc(O)c1		3260 nM (active)
Cc1cccc(C)c1OCC(=O)N(Cc1cccs1)C1CCS(=O)(=O)C1 (configuration not stated)	-6.92	
N#Cc1nc(-c2ccc(OCc3ccccc3)cc2)oc1N1CCC(C(N)=O)CC1	1.62	
CCN(Cc1ccncc1)C(=O)CC1C(=O)NCCN1Cc1ccc(F)c(F)c1 (configuration not stated)	2.79	
COC(=O)N/N=C/c1ccc([N+](=O)[O-])s1		4100 nM (active)
CN1C2=CC=CC=CC2=[N+](C)C12C([N+](=O)[O-])=CC(=[N+]([O-])[O-])C=C2[N+](=O)[O-] (configuration not stated)		206 nM (active)
CC(NC(=O)COc1cccnc1[N+](=O)[O-])c1ccc(Cl)cc1 (configuration not stated)		5160 nM (active)
CC1(C)Oc2cc3oc(-c4cc(O)cc(O)c4)cc3cc2CC1O (configuration not stated)		1450 nM (active)
CC(C)(C)c1cc(C(=O)N/N=C/c2ccncc2)n[nH]1	16.6	
O=C(NCc1ccco1)c1ccc([N+](=O)[O-])o1		1830 nM (active)
O=C(N/N=C\c1ccc([N+](=O)[O-])o1)C1COc2ccccc2O1 (configuration not stated)		818 nM (active)
O=C(CCCn1cnc([N+](=O)[O-])n1)Nc1ccc(F)c(Cl)c1		3650 nM (active)
CCCCCN=Cc1c(C)[nH]n(-c2nc3ccccc3s2)c1=O		3260 nM (active)
Cc1cc(Nc2ccccc2)c2c([N+](=O)[O-])ccc(C)c2n1		259 nM (active)
COc1ccc(C(=O)C(C)OC(=O)CNC(=O)c2ccco2)cc1 (configuration not stated)		20500 nM (active)
COc1cc(/C=C/c2ccc3cccc(OC)c3n2)c(O)c([N+](=O)[O-])c1		1630 nM (active)
Cc1cccc(N2CCN(C(=S)Nc3ccc4nc(N5CCN(C)CC5)cc(C)c4c3)CC2)c1C		1030 nM (active)

Reference: PubChem BioAssay AID588397 (National Center for Advancing Translational Sciences (NCATS), 2011)
